SMILES strings stand for the structures. Active and inactive are the calls of the source. Rule for the calls: active = hit-call score of the fitted dose curve at least 0.9, where 1 is the maximum; inconclusive = response in the unintended direction; inactive = score below 0.9.

Sequence of Peroxisome proliferator-activated receptor gamma (Homo sapiens) (P37231 whole entry, looked up, the tested form may be a part): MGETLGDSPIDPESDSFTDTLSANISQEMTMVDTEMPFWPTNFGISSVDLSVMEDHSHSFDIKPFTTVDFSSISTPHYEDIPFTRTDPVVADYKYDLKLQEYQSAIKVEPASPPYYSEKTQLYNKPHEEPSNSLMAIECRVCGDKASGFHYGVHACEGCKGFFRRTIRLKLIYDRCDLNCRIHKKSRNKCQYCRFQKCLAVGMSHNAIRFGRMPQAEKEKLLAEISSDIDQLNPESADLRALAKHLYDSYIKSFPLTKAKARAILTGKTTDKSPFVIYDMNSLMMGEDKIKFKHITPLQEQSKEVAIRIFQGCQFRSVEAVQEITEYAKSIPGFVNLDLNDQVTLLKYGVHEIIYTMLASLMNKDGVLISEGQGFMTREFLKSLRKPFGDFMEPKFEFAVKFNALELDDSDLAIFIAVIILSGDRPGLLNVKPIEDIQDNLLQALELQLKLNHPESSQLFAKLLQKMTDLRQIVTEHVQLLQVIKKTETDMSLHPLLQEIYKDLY

The assay has as its target Peroxisome proliferator-activated receptor gamma (Homo sapiens) (UniProt P37231). The experiment in a line: OT_PPARg_PPARgSRC1_1440: Odyssey Thera (OT) 24-hour Protein-Complementation Assay for Peroxisome Proliferator-activated Receptor Gamma/ SRC-1 Co-activator (AID 2283388).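 Note: nuclear to cytoplasmic ratio of reconstituted Venus YFP fluorescence in fixed imaged cells.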 Here is the method:
OT_PPARg_PPARgSRC1_1440 is a cell-based assay that uses HEK293T, a human kidney cell line, with measurements taken at 24 hours after chemical dosing in a 384-well plate.OT_PPARg_PPARgSRC1_1440 is one of one assay component(s) measured or calculated from the OT_PPARg_PPARgSRC1_1440 assay. It is designed to make measurements of protein fragment complementation, a form of binding reporter, as detected with fluorescence intensity signals by Protein-fragment Complementation technology.Data from the assay component OT_PPARg_PPARgSRC1_1440 was analyzed into 1 assay endpoint. This assay endpoint, OT_PPARg_PPARgSRC1_1440, was analyzed in the positive analysis fitting direction relative to DMSO as the negative control and baseline of activity. Using a type of binding reporter, measures of receptor for gain-of-signal activity can be used to understand the binding at the pathway-level as they relate to the gene PPARG. Furthermore, this assay endpoint can be referred to as a primary readout, because the performed assay has only produced 1 assay endpoint. To generalize the intended target to other relatable targets, this assay endpoint is annotated to the nuclear receptor intended target family, where the subfamily is non-steroidal.
The OT PPARg/SRC-1 assay assessed receptor-chemical interactions using a rapidly maturing, intensely fluorescent mutant of YFP known as Venus, rationally dissected into two separate fragments. The fragments were obtained as follows: first, fragments coding for YFP1 and YFP2 (corresponding to amino acid residues 1-158 and 159-239 of the full length YFP, respectively) were generated by oligonucleotide synthesis (Blue Heron Biotechnology), and then PCR mutagenesis was used to generate the mutant fragments IFP1 and IFP2. Fusion constructs were transfected into HEK293T cells with a (Gly4Ser)2 linker between the PPARg/SRC-1 and YFP fragment genes to facilitate complementation when interacting proteins bring fragments into close proximity. The construct is transiently transfected in HEK293T cells 48 hours prior to treatment with test compounds. Cells are seeded into optical quality 384-well poly-D-lysine coated plates in MEM alpha medium (Invitrogen) supplemented with 10 percent FBS (Gemini Bio-Products) 1 percent penicillin and 1 percent streptomycin, and grown in 37C incubator equilibrated to 5 percent CO2. Cells are allowed to adhere for 24 hours prior to treatment with compounds of interest or controls for 24 hours. Cells are fixed in 4 percent formaldehyde and stained with Draq5 (BioStatus) to identify cells and subcellular compartment boundaries prior to signal detection. 8 Images per well were acquired on an Evotec Opera at 2 wavelengths (488 and 635nm), and the ratio of fluorescence in the nucleus relative to fluorescence in the cytoplasm (N/C Ratio) in the 488nm channel was calculated for a minimum of 350 cells per image.
For the molecule `CCOC(=O)c1ccc(C)cc1`, the outcome was inactive. Consider `C=CCOC(=O)c1ccc(C(=O)OCC=C)c(C(=O)OCC=C)c1`, for which the molecule was called inactive. Consider `CC(CCC(=O)O)(c1ccc(O)cc1)c1ccc(O)cc1`, for which the outcome was inactive.

Consider `O=C(OCCc1ccccc1)c1ccccc1`, for which the molecule was called inactive.

With `CC(C)c1cc(C(C)C)cc(C(C)C)c1`, the result was inactive.

For `CC1=CCC2CC1C2(C)C` (stereo not given), the outcome was inactive. As for `C/C=C/C=C/CCCCCCCO`, the result was inactive. Still for that read-out and setting: under `Oc1ccc(-c2ccccc2)c(Cl)c1` stands “inactive”; under `CCOC(=O)c1ccccc1C`, “inactive”; under `CO[Si](C)(C)OC`, “inactive”. Still for that read-out and setting: then `CCCCCCCCCCCCc1ccc(O)cc1`, with “inactive”. In the case of `O=C(O)c1cc(O)c2ccccc2c1O`, the AC50 was 73.2 µM (active). With `CCCCCCCCC(CO)CCCCCC` (stereo not given), the result was inactive. Take `CCCCC(=O)O`: the molecule was called inactive.

For `COC(=O)c1ccccc1C`, the outcome was inactive.

For the molecule `CC(C)=CCCC(C)=CC#N`, the molecule was called inactive. The same measure, in the same setting: then `CC(C)(C)C1CCC(=O)CC1`, with “inactive”; and `CCCCc1ccc(Cl)cc1`, with “inactive”. Same read-out and setting: under `CCCCNC(=S)NCCCC` stands “inactive”; under `C[Si](C)(C)N[Si](C)(C)C`, “inactive”. Still for that read-out and setting: under `O=C(O)CC(C(=O)O)S(=O)(=O)O` (stereo not given) stands “inactive”; under `CCN1CN(CC)CN(CC)C1`, “inactive”.

As to `O=C(O)c1ccc2c(c1)C(=O)OC2=O`, the outcome was inactive. Take `CC12CCC(CC1)C(C)(C)O2`: the molecule was called inactive.

On to `N#Cc1ccc(C2CCCc3cncn32)cc1` (stereo not given), for which the outcome was inactive. The same measure, in the same setting: then `CCCCC(C=O)CC` (stereo not given), with “inactive”; and `CCCCCCCOC(=O)c1ccc(O)cc1`, with “inactive”. For `CC(C)(C)N`, the molecule was called inactive. On to `C[Si]1(C)O[Si](C)(C)O[Si](C)(C)O[Si](C)(C)O[Si](C)(C)O1`, for which the molecule was classed as inactive. As to `O=C(O)C1CCC(C(=O)O)CC1` (stereo not given), the molecule was classed as inactive. As to `C=C[Si](OCCOC)(OCCOC)OCCOC`, the result was inactive. For `C=C1C[C@H]2[C@@H]3C=C(C)C4=CC(=O)CC[C@]4(C)[C@H]3CC[C@]2(C)[C@@]1(OC(C)=O)C(C)=O`, the call was inactive. On to `CCCCCCCCCCCC(=O)N(C)CC(=O)O`, for which the molecule was classed as inactive. Consider `CCCCCCO`, for which the molecule was classed as inactive. Same read-out and setting: under `CC(=O)c1ccccc1O` stands “inactive”; under `CN(C)c1ccc2nc3ccc(=[N+](C)C)cc-3sc2c1`, “inactive”. The same measure, in the same setting: then `CCCCCCCCCC(C)=O`, with “inactive”. Still for that read-out and setting: then `CCCCCCOC(=O)CCCCC(=O)OCCCCCC`, with “inactive”; and `CC(=O)/C=C/C1C(C)=CCCC1(C)C` (stereo not given), with “inactive”; and `Cc1c(C(=O)c2c[nH]n(C)c2=O)ccc(S(C)(=O)=O)c1C1=NOCC1`, with “inactive”.

These data come from PubChem BioAssay (EPA / NIEHS).
